Several values for one entry are separate records, joined by “and”; a condition that tells them apart may be missing. Identical values can stand only once. The panel holds about 83,000 compounds, 20% with a hit somewhere; the sample as a whole holds those more often.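 Activity criterion: percent growth below 10, measured after cells in 96-well plates were exposed to a single compound concentration for 48 hours.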 Activity calls are given as the source filed them.
Tested on: MDA-MB-468 breast
Assay: NCI-60 one-dose screen, 48 h (100 = growth as untreated, 0 = no growth, -100 = all killed)
Conditions: 10 µM unless noted

CO[C@H]1CC[C@@]2(C)C(=CC[C@H]3[C@@H]4C[C@H](O)C[C@@]4(C)CC[C@@H]32)C1
growth: -12.8% (active)

CCCCCC[n+]1ccc(SCC(=O)n2ccc3ccccc32)c2ccccc21
growth: 4.72% (active)

O=C(CNc1cccnc1)Nc1ccc(C(=O)/C=C/c2ccc(Cl)cc2)cc1
growth: 91.9% (inactive)

COc1ccc(-c2c(N)noc2-c2cc(OC)c3c(c2)OCCO3)cc1
growth: -1.87% (active)

COC(=O)c1c(C)c2n(c1C)C(=O)C(c1ccccc1)=C2
growth: 39.1% (inactive)

CC(=O)OC[C@H]1O[C@H](OC(C)=O)[C@H](NC(=O)/C=C/CCl)[C@@H](OC(C)=O)[C@@H]1OC(C)=O
growth: 75.3% (inactive)

CCCCN1C(=O)CC(SC2CC(=O)N(CCCC)C2=O)C1=O (stereo not drawn)
growth: 105% (inactive)

CC(Cc1cccc(C(F)(F)F)c1)NCCOC(=O)c1ccccc1 (stereo not drawn)
growth: 107% (inactive)

NC(N)=Nc1ccc(Nc2cccc(Oc3ccc(Cl)c(C(F)(F)F)c3)c2)cn1
growth: 8.19% (active)

C=C(C)C1CC(O)C2(C)CCCC3C2C1CC(C)C3(C)CC/C(C)=C/C(O)C1CCC(=O)c2c(OC)cc(OC)cc21 (stereo not drawn)
growth: 0.0686% (active)

C=CC(=O)OCCCCCCCC
growth: 106% (inactive)

COc1ccc2c(c1)c(-c1nc(-c3ccc4ccccc4c3)cs1)cn2C
growth: 10.4% (inactive)

COc1cc(Nc2ncc(F)c(Nc3ccc4c(n3)N(COP(=O)(O)O)C(=O)C(C)(C)O4)n2)cc(OC)c1OC
growth: 6.8% (active)

NC(=S)NS(=O)(=O)c1ccc(N)cc1
growth: 96.5% (inactive)

COc1ccc(C2=C(c3cc(OC)c(OC)c(OC)c3)C(=O)CC2)cc1
growth: 4.52% (active)

Cc1c2ccccc2nc2cc3c(cc12)[C@H]1CC[C@]2(C)C(=O)CC[C@H]2[C@@H]1CC3
growth: 91.3% (inactive)

COc1cc(/C=C/C(=O)/C=C(O)/C=C/c2ccc(OC(=O)C34CC5CC(CC(C5)C3)C4)c(OC)c2)ccc1OC(=O)C12CC3CC(CC(C3)C1)C2
growth: 108% (inactive)

Cc1ncc(C(=O)Nc2ccc(CN3CCN(C)CC3)c(C(F)(F)F)c2)cc1C#Cc1c(N)ncc2ccc(C#N)cc12
growth: 98.5% (inactive)

Cn1ncc(Cl)c1-c1cc(C(=O)N[C@H](CN)Cc2ccc(F)c(F)c2)oc1Cl
growth: -69.6% (active)

COc1cc2c(c(OC)c1OC)-c1ccc(OC)c(=O)cc1[C@@H](NC(=O)CCl)CC2
growth: -5.69% (active)

O=C(CC(=O)c1ccccc1O)c1ccccc1
growth: 71.9% (inactive)

CCc1nc(C)cn1C(=O)OCc1nc2nc(Cl)nc(N3CCOCC3)c2[nH]1
growth: -54.6% (active)

O=C(CN1CCOCC1)Nc1ccc2ncnc(Nc3ccc(OCc4cccc(F)c4)c(Cl)c3)c2c1
growth: -25.1% (active)

COc1cc(-c2cc(C(=O)Nc3nc4ccccc4s3)nc3cc(-c4ccccc4)nn23)cc(OC)c1OC
growth: 59.6% (inactive)

O=C(c1nc2ccccc2[nH]1)C1C(c2ccc(Cl)cc2)C2CC3CCCC[C@H]3N2[C@@]12C(=O)Nc1cc(Cl)ccc12 (stereo partly drawn)
growth: 12.1% (inactive)

CCC(=O)Nc1cc2c(cc1Cl)-c1ccccc1C2
growth: 97.9% (inactive)

COC(=O)[C@@]1(C)CC[C@]2(C)CC[C@]3(C)C4=CC=C5C(=CC(=O)C(O)=C5C)[C@]4(C)[C@@H](O)C[C@@]3(C)[C@@H]2C1
growth: 10.1% (inactive)

N/C(=N\c1nc2ccccc2s1)NC(=O)Nc1cccc(Cl)c1
growth: 35.5% (inactive)

COc1ccc(Nc2nccc(N3CCN(c4c5ccc(Cl)cc5nc5ccc(OC)cc45)CC3)n2)cc1
growth: 31.5% (inactive)

CN1CCN(c2cnc(C(=O)Nc3cc(F)cc4cccnc34)cn2)CC1
growth: 9.54% (active)

CCN(CCCOc1ccc2c(Nc3cc(CC(=O)Nc4cccc(F)c4)[nH]n3)ncnc2c1)CCOP(=O)(O)O
growth: 67.6% (inactive)

COc1ccc(S(=O)(=O)N2CCN(c3cc4c(cc3F)c(=O)c(C(=O)O)cn4C3CC3)CC2)c(OC)c1
growth: 86.4% (inactive)

O=[N+]([O-])c1ccc(NC(=S)NNC(=S)Nc2ccc(F)cc2)cc1
growth: 74.6% (inactive)

Cc1c(CN2CCN(C(=O)[C@H](C)O)CC2)sc2c(N3CCOCC3)nc(-c3cnc(N)nc3)nc12
growth: -49.6% (active)

Clc1ccc(C2=NN(c3ccc(Cl)cc3)C(c3cccc(Nc4ccnc5cc(Cl)ccc45)c3)C2)cc1 (stereo not drawn)
growth: 78.2% (inactive)

CC1(C)CC[C@]23CC[C@]4(C)[C@H](CC[C@@H]5[C@@]6(C)C/C(=C/O)C(=O)C(C)(C)[C@@H]6CC[C@]54C)[C@H]2[C@H]1OC3
growth: 119% (inactive)

CC1(O)OC(COc2ccc(Cl)cc2)COC1O (stereo not drawn)
growth: 105% (inactive)

COc1ccccc1-n1c(-c2csc(NC(C)=O)n2)n[nH]c1=S
growth: 100% (inactive)

CC(C)N1CN2C(=S)NC3C2N(C1)C(=S)N3C (stereo not drawn)
growth: 101% (inactive)

COS(=O)(=O)c1ccc(Br)cc1
growth: 102% (inactive)

COC(=O)C(CSC(c1ccccc1)(c1ccccc1)c1ccccc1)NC(=O)C(CC(N)=O)NC(=O)OCc1ccccc1 (stereo not drawn)
growth: -17.7% (active)

COc1ccc(-n2c(SCc3nnc(NC(=O)c4ccc(Br)cc4)s3)nc3cc(OC)c(OC)cc3c2=O)cc1
growth: 93.6% (inactive)

Cc1cc(=O)oc2cc(Oc3nc(Br)cn4c(Br)cnc34)ccc12
growth: 41.4% (inactive)

O=C1OC(Cc2ccccc2)C1c1ccccc1 (stereo not drawn)
growth: 97.4% (inactive)

Fc1ccc2[nH]cc(-c3nc(-c4ccsc4)cs3)c2c1
growth: 69.6% (inactive)

N#Cc1cccc(-c2c(-c3ccc4ccccc4c3)oc3ccccc3c2=O)c1
growth: 3.16% (active)

O=c1oc2c(cc1-c1ccccc1)c(=O)[nH]c1ccccc12
growth: 105% (inactive)

C#CCOc1ccc2ncnc(Nc3cccc(NC(=O)CCl)c3)c2c1
growth: 68.5% (inactive)

C[C@H]1[C@@H]2[C@H]3CC[C@@H]4[C@@]5(C)Cc6c([nH]c7ccccc67)C(C)(C)[C@@H]5CC[C@@]4(C)[C@]3(C)CC[C@]23CO[C@]1(C)[C@@H](C(=O)/C=C/c1ccccn1)C3
growth: 99.3% (inactive)

N#Cc1c(-c2cccs2)cc(-c2cnccn2)nc1SCC(=O)N/N=C/c1ccccc1
growth: 9.18% (active)

CN1CCN(CCCN2c3ccccc3Sc3ccc(Cl)cc32)CC1
growth: -0.133% (active) and 70.8% (inactive)

COC(=O)C1CCc2sc3ncnc(Nc4cn[nH]c4C(=O)Nc4ccc(CN5CCN(C)CC5)cc4)c3c21 (stereo not drawn)
growth: 37.3% (inactive)

OCC(CO)(CCl)CCl
growth: 107% (inactive)

CCOC(=O)C1=C(C)NC(SCc2nnc(-c3ccc(Cl)cc3)o2)=NC1c1ccc(Cl)cc1 (stereo not drawn)
growth: 48.9% (inactive)

O=C(c1ccccc1)C(Cl)C(Cl)c1ccccc1 (stereo not drawn)
growth: 17.6% (inactive)

O=C(O)c1cn(C2CC2)c2cc(N3CCN(C(=O)N4CCOCC4)CC3)c(F)cc2c1=O
growth: 103% (inactive)

Nc1nc(N)c2cc(S(=O)(=O)c3cccc(C(F)(F)F)c3)ccc2n1
growth: 38.9% (inactive)

O=CN1N=C(c2ccc(Cl)cc2)CC1c1cccc(Nc2ccnc3cc(Cl)ccc23)c1 (stereo not drawn)
growth: -0.854% (active)

CCCC/C(CC)=N\NS(=O)(=O)c1ccc([N+](=O)[O-])cc1
growth: 109% (inactive)

COc1ccc(C(=O)c2cc(OC)c(OC)c(OC)c2OC)cc1O
growth: 29.7% (inactive)

NC(N)=Nc1ccc(S(=O)(=O)O)cc1
growth: 114% (inactive)

CC1(C)CNC(=O)N1
growth: 98.2% (inactive)

CCOC(=O)c1ccc(Nc2sc(C(=O)c3cccc([N+](=O)[O-])c3)c(N)c2C#N)cc1
growth: 4.24% (active)

COc1ccccc1CNC(=O)C1c2ccccc2C(=O)N(CC(C)C)C1c1cccs1 (stereo not drawn)
growth: 65.7% (inactive)

OCCN(CCO)c1ccc2ccccc2c1
growth: 107% (inactive)

Cc1ccc(-c2cc3c(SCC(=O)Nc4cc(C(F)(F)F)ccc4Cl)nccn3n2)cc1
growth: -19.3% (active)

CS(=O)(=O)c1ccc2c(c1)c1c(n2Cc2ccc(Cl)cc2)CCCC1
growth: 50.4% (inactive)

c1ccc2c(-c3c[nH]c4ccccc34)c3c(cc2c1)[nH]c1ccccc13
growth: 53.8% (inactive)

O=S(=O)(c1cc(Cl)ccc1O)c1cc(Cl)ccc1O
growth: 63.1% (inactive)

O=C(Nc1ccccc1C(=O)NCC1CC1)c1cccs1
growth: 102% (inactive)

CC(=O)Oc1ccc(OC(C)=O)c2ccccc12
growth: -53.2% (active)

CC[C@@](C)(NC(=O)C(C)(C)NC(=O)[C@@H](NC(=O)[C@@H]1CCCN1C(=O)C(C)(C)NC(=O)[C@H](CC(C)C)NC(=O)CNC(=O)C(C)(C)NC(=O)[C@@H](NC(=O)C(C)(C)NC(=O)[C@H](CCC(N)=O)NC(=O)[C@H](C)NC(=O)C(C)(C)NC(=O)[C@H](C)NC(=O)C(C)(C)NC(=O)[C@@H]1CCCN1C(=O)C(C)(C)NC(C)=O)C(C)C)C(C)C)C(=O)N[C@@H](CCC(N)=O)C(=O)N[C@@H](CCC(N)=O)C(=O)N[C@H](CO)Cc1ccccc1
growth: -3.95% [4.25 µM] (active)

Cc1ccc(NS(=O)(=O)c2ccccc2)c(NS(=O)(=O)c2ccccc2)c1
growth: 104% (inactive)

COc1ccc(C(C)=O)cc1S(=O)(=O)Nc1c(N)nc(SC)[nH]c1=O
growth: 97.6% (inactive)

O=C(Nc1ccc(Oc2cccc(Cl)c2)c(Cl)c1)c1cccnc1
growth: -9.21% (active)

O=C(CC1Sc2ccccc2NC1=O)NNc1ccc(F)cc1 (stereo not drawn)
growth: 92.7% (inactive)

CC(=O)Oc1ccc(N2C(=O)C(Cl)=C(Nc3cccc(C(F)(F)F)c3)C2=O)cc1
growth: 96.1% (inactive)

C/C(=N\O)[C@@H]1CC[C@]2(CO)CC[C@]3(C)[C@H](CC[C@@H]4[C@@]5(C)CCCNC(C)(C)[C@@H]5CC[C@]43C)[C@@H]12
growth: 74.6% (inactive)

— PubChem BioAssay (NCI)
